The text below walks through data of article PMC4336329 (PLoS ONE, 2015).

The structures appear in SMILES notation. In all, about 310,000 compounds went through this assay and about 14,000 (4.5%) showed an effect of 50% or more. The effect is printed as a negative number. Only a selection was taken, and strong results are over-represented in it overall.
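Also: peak tail current of the secondary pulse compared with the same well before compound.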

Chain of human ether-à-go-go-related gene (hERG) potassium channel (Q12809 whole entry, looked up): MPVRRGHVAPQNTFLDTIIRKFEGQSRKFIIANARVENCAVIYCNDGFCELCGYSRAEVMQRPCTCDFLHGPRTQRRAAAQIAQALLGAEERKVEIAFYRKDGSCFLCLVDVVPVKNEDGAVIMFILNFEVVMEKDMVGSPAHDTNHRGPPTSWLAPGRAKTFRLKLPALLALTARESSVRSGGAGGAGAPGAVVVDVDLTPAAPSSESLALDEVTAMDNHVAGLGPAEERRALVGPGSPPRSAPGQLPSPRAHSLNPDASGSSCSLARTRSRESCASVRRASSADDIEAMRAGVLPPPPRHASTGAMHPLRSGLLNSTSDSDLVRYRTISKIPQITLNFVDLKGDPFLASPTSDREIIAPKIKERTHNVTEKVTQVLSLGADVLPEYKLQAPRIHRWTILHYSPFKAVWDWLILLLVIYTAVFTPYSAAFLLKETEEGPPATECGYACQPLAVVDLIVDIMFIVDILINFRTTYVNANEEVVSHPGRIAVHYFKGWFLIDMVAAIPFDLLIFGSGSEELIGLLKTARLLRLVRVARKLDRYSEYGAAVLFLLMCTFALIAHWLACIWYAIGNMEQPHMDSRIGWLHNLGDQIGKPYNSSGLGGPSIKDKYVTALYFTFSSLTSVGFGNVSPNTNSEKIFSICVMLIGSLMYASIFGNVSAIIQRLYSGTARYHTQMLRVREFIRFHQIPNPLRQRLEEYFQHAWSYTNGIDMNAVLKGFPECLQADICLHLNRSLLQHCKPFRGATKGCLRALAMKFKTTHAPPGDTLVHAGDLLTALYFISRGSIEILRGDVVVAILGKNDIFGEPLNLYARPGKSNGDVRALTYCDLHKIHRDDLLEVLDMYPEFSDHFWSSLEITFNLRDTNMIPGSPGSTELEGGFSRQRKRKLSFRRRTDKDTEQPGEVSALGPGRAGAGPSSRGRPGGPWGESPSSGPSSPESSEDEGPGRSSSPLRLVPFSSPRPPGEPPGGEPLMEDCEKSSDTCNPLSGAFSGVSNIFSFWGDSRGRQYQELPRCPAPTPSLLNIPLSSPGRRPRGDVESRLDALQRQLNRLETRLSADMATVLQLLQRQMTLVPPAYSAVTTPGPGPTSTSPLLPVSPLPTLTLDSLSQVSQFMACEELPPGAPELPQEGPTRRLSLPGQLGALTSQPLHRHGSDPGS

The test has as its target human ether-à-go-go-related gene (hERG) potassium channel (human, UniProt Q12809). Kind of test: primary screen, population patch clamp on CHO cells stably expressing hERG; higher = less effect of the substance.
For the molecule `COc1ccc(CCn2c(C)nc3c(c(=O)c4ccccc4n3C)c2=O)cc1`, the “hERG current change (%, negative = inhibition) at 10uM” value is -61.4%. The result for `Cc1ccc(C)c(CN2CCC(CNC(=O)Nc3ccc(F)c(Cl)c3)CC2)c1` reads -65%; that for `CN(C)c1ccc(/C=N/NC(=O)c2sccc2-n2cccc2)cc1`, 12.2%; that for `Cc1occc1C(=O)n1nnc2ccccc21`, -7.48%. The result for `Cc1c(NC(=S)NC(=O)C(c2ccccc2)c2ccccc2)cccc1C(=O)O` reads -3.41%; that for `CCOc1cc2c(cc1OCC)CN(CC(=O)Nc1ccccc1C(=O)NC1CC1)CC2`, -31.4%; that for `NC(=O)c1cc(S(=O)(=O)N2CCN(c3cccc(Cl)c3)CC2)cs1`, 28.1%. The result for `CCc1ccc(CNC(=O)C2CCN(c3nnc(C)c4c(C)n(-c5ccc(C)cc5)nc34)CC2)cc1` reads -1.17%; that for `COc1ccc(N(CC(=O)Nc2cc(OC)c(OC)cc2C(=O)O)S(=O)(=O)c2c(C)noc2C)cc1`, 15.9%. For `COc1ccc(S(=O)(=O)N2CCOCC2)cc1NC(=O)CCc1nc2ccccc2c(=O)[nH]1`, the “hERG current change (%, negative = inhibition) at 10uM” value is listed as 21.5%.

As to `Cc1nccn1CC(O)COc1ccc([N+](=O)[O-])cc1` (stereo not drawn), the “hERG current change (%, negative = inhibition) at 10uM” value is on record as -66.2%. The result for `C=CCn1cc(C(=O)NCc2ccc(Cl)cc2)c(=O)c2cc(S(=O)(=O)N(CC)CC)ccc21` reads -22.5%; that for `COc1ccc(OCCSc2ncc(CO)n2C)cc1`, 12.4%.

For `CCC(=O)N1CCc2cc(S(=O)(=O)CCC(=O)NCc3ccc4c(c3)OCO4)ccc21`, the “hERG current change (%, negative = inhibition) at 10uM” value is recorded as 0.659%. For the molecule `CC(C)CCn1c(SCCN2CCOCC2)nc2c1c(=O)[nH]c(=O)n2C`, the “hERG current change (%, negative = inhibition) at 10uM” value was -17.7%. The result for `Cc1cccc(N2C(S)=C(C#N)C(=O)NC2c2cccs2)c1` (stereo not drawn) reads 13%. The result for `COCC(C)N1CCC(n2nccc2NC(=O)CCCc2ccccc2)CC1` (stereo not drawn) reads -15.2%; that for `COc1ccccc1-c1ccc(SCC(=O)NC2CCCCC2)nn1`, -72%; that for `CCOc1ccccc1NC(=O)CN1CCC(NC(=O)c2ccccc2C)CC1`, -59.4%.

Take `COc1ccc(C(=O)c2cc([N+](=O)[O-])ccc2N2CCN(C)CC2)cc1`: the “hERG current change (%, negative = inhibition) at 10uM” value is recorded as -58.2%.

As for `O=C1Oc2ccccc2C(=O)/C1=C/N1CCN(c2ccccc2F)CC1`, the “hERG current change (%, negative = inhibition) at 10uM” value stood at -0.353%.

`CCCCOC(=O)c1ccc(Nc2ccc([N+](=O)[O-])cn2)cc1`: the “hERG current change (%, negative = inhibition) at 10uM” value is given as 14.5%. Next, `Cc1ccc(C(CC(=O)NCCCN(C)C)c2ccc(OC(C)C)cc2)cc1` (stereo not drawn): -42.9%; `Cc1ccccc1C(=O)Nn1cnnc1`: 3.49%; `O=S(=O)(NCc1ccccc1)c1ccc(Cl)c(S(=O)(=O)NCc2ccccc2)c1`: -33%. Next, `CCOC(=O)c1ccc(-n2c(CN3CCC(C(N)=O)CC3)nc3ccc([N+](=O)[O-])cc3c2=O)cc1`: -27.3%.

For the molecule `CC(C)Cc1nnc(NC(=O)CCC(=O)NC2CCCCCC2)s1`, the “hERG current change (%, negative = inhibition) at 10uM” value is recorded as -48.6%. The result for `Cc1oc(-c2cccc(Cl)c2)nc1CS(=O)(=O)CC(=O)NCc1ccco1` reads -28.2%; that for `CCCNC(=O)c1cc2ccccc2c(=O)o1`, 10.8%; that for `Cc1c(C(=O)N/N=C/c2ccc(-c3ccccc3[N+](=O)[O-])o2)sc(N)c1C#N`, 12.1%.

As for `Cc1ccc(SCC(=O)Nc2ccc(F)cc2[N+](=O)[O-])cc1C`, the “hERG current change (%, negative = inhibition) at 10uM” value was found to be 11.7%. The result for `Cc1cn2nc(N)c3ccccc3c2n1` reads -9.19%; that for `Cc1c(CN2CCC(C(=O)Nc3cccc(-c4cccc(Cl)c4)c3)CC2)cnn1C`, -61.4%.

Consider `CCCn1c2ccccc2c2cn[nH]c(=O)c21`, for which the “hERG current change (%, negative = inhibition) at 10uM” value is on record as 12%. Consider `Nc1ccc2c(c1)nnn2-c1ccccc1`, for which the “hERG current change (%, negative = inhibition) at 10uM” value is reported as -7.35%. Next, `Cc1nnc(NC(=O)CSc2nnc(-c3ccc(S(=O)(=O)N4CCCC4)cc3)n2C)s1`: -3.39%.

`CN1CCN(S(=O)(=O)c2ccc(Nc3cccc(Cl)c3)c([N+](=O)[O-])c2)CC1`: the “hERG current change (%, negative = inhibition) at 10uM” value is reported as -20.7%. Next, `Cc1cccc(Nc2ccc([N+](=O)[O-])cn2)c1`: 10.9%; `CCc1ccc(CN2CCN(C(=O)c3ccco3)CC2)cc1.O=C(O)C(=O)O`: -23.8%. For `OC(CNCCNc1ncccc1C(F)(F)F)COc1ccc(F)cc1` (stereo not drawn), the “hERG current change (%, negative = inhibition) at 10uM” value was -72%. As for `O=C(N/N=C/c1ccc[nH]1)c1ccc(COc2cccc3cccnc23)cc1`, the “hERG current change (%, negative = inhibition) at 10uM” value is -58.3%. The result for `COc1ccc(-c2onc(C)c2C)cc1S(=O)(=O)NCCc1ccco1` reads -41.8%. Next, `CC1(C)CC(=O)C2=C(C1)NC(=O)NC2c1ccc(Cl)cc1` (stereo not drawn): 17.3%; `CC(C(=O)OCC(=O)c1ccc([N+](=O)[O-])cc1)N1C(=O)C2C3C=CC(C3)C2C1=O` (stereo not drawn): -43%; `COC(=O)NNC(=O)c1ccccc1C`: -11.7%. The result for `O=c1c(-c2ccnn2-c2ccc(F)cc2)cnc2n1CCS2` reads 19.9%; that for `O=C(CN1CCOc2ccccc21)NCc1ccco1`, 2.93%; that for `Cc1ccc(-c2csc3ncnc(N4CCN(c5ccccc5O)CC4)c23)cc1`, 25.8%. `O=C(O)/C=C/c1ccc(O)c(O)c1`: the “hERG current change (%, negative = inhibition) at 10uM” value is given as 13.1%. Next, `COc1cccc(CN2CCN(C(=O)c3ccc(-c4ccccc4)cc3)CC2)c1`: -38.3%; `Cc1ccccc1OCCOCCN1CCCCCC1.O=C(O)C(=O)O`: -29.3%. The result for `COC(=O)c1[nH]c2ccccc2c1NC(=O)CN1CCN(c2cccc(Cl)c2)CC1` reads 6.84%; that for `CN1CCN(CCC(=O)Nc2cccc(Br)c2)CC1`, -19%; that for `Cc1ccc(C(=O)N2CCN(S(=O)(=O)c3ccc(C)c([N+](=O)[O-])c3)C2)cc1`, -42.7%.
